Experimental data reported in PubChem BioAssay (EPA / NIEHS).
The source made the active and inactive calls. Rule for the calls: active = hit-call score of the fitted dose curve at least 0.9, where 1 is the maximum; inactive = score below 0.9.

Legend:
[1] = molecular target: Hepatocyte nuclear factor 3-beta (Homo sapiens) (UniProt Q9Y261); assay: ATG_FoxA2_CIS: Attagene CIS-FACTORIAL HepG2 Assay for human Forkhead box A2 (FOXA2) (AID 2282942); settings: HepG2 cis-reporter transcription factor activity, 24 h; actives raise or lower the signal
Sequence of Hepatocyte nuclear factor 3-beta (Homo sapiens) (Q9Y261 whole entry, looked up): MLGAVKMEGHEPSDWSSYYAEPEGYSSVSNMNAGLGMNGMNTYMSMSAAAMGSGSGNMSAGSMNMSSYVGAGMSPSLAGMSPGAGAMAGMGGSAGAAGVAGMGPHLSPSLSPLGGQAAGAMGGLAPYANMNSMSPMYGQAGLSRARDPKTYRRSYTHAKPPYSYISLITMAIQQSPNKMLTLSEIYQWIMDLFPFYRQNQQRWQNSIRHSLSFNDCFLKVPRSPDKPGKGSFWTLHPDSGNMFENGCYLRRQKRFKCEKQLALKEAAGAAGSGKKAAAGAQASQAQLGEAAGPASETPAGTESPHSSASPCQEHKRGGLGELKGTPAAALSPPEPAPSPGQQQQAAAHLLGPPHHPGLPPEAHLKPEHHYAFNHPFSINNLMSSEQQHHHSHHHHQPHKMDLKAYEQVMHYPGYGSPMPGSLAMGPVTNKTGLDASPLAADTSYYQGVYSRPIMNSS
Procedure, shortened: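 Endogenous transcription factor activity was read in HepG2 cells carrying transiently transfected cis-promoter reporter units. After 24 h dosing, reporter mRNA was quantified by RT-PCR and capillary electrophoresis, and values fitted bidirectionally versus DMSO.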

[2] = ATG_FoxO_CIS: Attagene CIS-FACTORIAL HepG2 Assay for human Forkhead box O (FoxO) (AID 2282943); settings: HepG2 Attagene cis-reporter, FoxO element, mRNA; actives raise or lower the signal
Procedure, shortened: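 Read-out: fluorescence of 6-FAM-labelled reporter cDNA fragments resolved by capillary electrophoresis. Transiently transfected HepG2 cells were dosed for 24 h; activity fitted in both directions relative to DMSO controls.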

[3] = ATG_GATA_CIS: Attagene CIS-FACTORIAL HepG2 Assay for human GATA Binding Protein (AID 2282944); settings: HepG2 GATA cis-element reporter, Attagene multiplex mRNA; actives raise or lower the signal
Procedure, shortened: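 Reporter transcripts from a GATA cis-regulated unit, among multiplexed reporters in transfected HepG2 cells, were measured by RT-PCR with capillary electrophoresis after 24 h dosing. Induction or loss scored relative to DMSO.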

[4] = ATG_GRE_CIS: Attagene CIS-FACTORIAL HepG2 Assay for human Glucocorticoid Response Elements (GRE) (AID 2282947); settings: HepG2 GRE cis-reporter, Attagene multiplex mRNA; actives raise or lower the signal
Procedure, shortened: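 Fluorescence intensity of reporter-specific cDNA fragments, separated by capillary electrophoresis, provides the signal. Constructs carry cis-regulating promoters in transiently transfected HepG2 liver cells; 24 h incubation; fitting is bidirectional against DMSO.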

[5] = ATG_ISRE_CIS: Attagene CIS-FACTORIAL HepG2 Assay for human Interferon Regulatory Factor 1 (IRF1) binding to an Interferon-Stimulated Response Element (ISRE) (AID 2282948); settings: HepG2 ISRE cis-reporter (Attagene), mRNA transcription readout; actives raise or lower the signal
Procedure, shortened: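 Uses HepG2 liver cells transfected with cis-regulated reporters and measures mRNA 24 h post-dosing through RT-PCR, primer-extension labelling and capillary electrophoresis, with DMSO as negative control.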

[6] = ATG_M_32_CIS: Attagene CIS-FACTORIAL HepG2 Assay for M32 Transcription Factor (Internal Marker) (AID 2282949); settings: HepG2 Attagene cis-factorial M32 reporter, mRNA; actives raise or lower the signal;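 note: background control marker of the multiplexed CIS panel rather than a real target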
Procedure, shortened: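 HepG2 transfectants (cis-regulated reporter transcription units) dosed 24 h. Reporter mRNA by RT-PCR plus CE, analysed as gain or loss relative to DMSO.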

[7] = ATG_M_06_CIS: Attagene CIS-FACTORIAL HepG2 Assay for M06 Transcription Factor (Internal Marker) (AID 2282950); settings: HepG2 Attagene CIS-FACTORIAL M06 internal marker reporter; actives raise or lower the signal
Procedure, shortened: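 Serves as a background control readout. Transfected HepG2 exposed to compounds for 24 h, then reporter transcripts quantified by fluorescent RT-PCR and capillary electrophoresis. Both directions fitted against DMSO baseline.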

[8] = molecular target: Hypoxia-inducible factor 1-alpha (Homo sapiens) (UniProt Q16665); assay: ATG_HIF1a_CIS: Attagene CIS-FACTORIAL HepG2 Assay for human Hypoxia Inducible Factor 1 (HIF1A) (AID 2282951); settings: HepG2 Attagene cis-factorial HIF1a reporter transcription; actives raise or lower the signal
Sequence of Hypoxia-inducible factor 1-alpha (Homo sapiens) (Q16665 whole entry, looked up): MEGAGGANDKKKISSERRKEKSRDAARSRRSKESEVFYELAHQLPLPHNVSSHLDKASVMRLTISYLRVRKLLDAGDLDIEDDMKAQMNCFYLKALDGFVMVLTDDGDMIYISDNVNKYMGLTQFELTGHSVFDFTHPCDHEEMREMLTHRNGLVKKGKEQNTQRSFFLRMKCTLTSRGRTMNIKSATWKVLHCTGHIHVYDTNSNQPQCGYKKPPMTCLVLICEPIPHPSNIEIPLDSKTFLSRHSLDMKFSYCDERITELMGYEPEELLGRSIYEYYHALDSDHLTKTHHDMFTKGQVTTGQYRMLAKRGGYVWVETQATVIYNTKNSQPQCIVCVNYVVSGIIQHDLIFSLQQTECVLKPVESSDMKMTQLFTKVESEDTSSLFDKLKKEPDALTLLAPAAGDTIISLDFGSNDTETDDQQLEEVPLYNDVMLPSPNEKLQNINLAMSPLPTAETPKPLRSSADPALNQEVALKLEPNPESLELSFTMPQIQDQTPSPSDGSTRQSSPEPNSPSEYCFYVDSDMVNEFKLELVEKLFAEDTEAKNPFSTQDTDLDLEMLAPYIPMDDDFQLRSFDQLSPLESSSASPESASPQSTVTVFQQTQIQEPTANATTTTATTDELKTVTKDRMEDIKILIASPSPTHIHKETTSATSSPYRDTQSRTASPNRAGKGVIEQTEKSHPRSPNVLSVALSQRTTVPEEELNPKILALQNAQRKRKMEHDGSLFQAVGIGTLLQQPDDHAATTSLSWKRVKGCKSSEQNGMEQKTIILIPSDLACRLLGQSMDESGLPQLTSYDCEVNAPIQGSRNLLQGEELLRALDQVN
Procedure, shortened: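 Measures endogenous transcription-factor activity through cis-regulated reporter mRNA in HepG2. Cells dosed 24 h; transcripts quantified by RT-PCR with 6-FAM-labelled products separated by capillary electrophoresis; DMSO serves as negative control.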

[9] = molecular target: Hepatocyte nuclear factor 6 (Homo sapiens) (UniProt Q9UBC0); assay: ATG_HNF6_CIS: Attagene CIS-FACTORIAL HepG2 Assay for human Hepatocyte Nuclear Factor 6 (HNF6) (AID 2282952); settings: HepG2 Attagene cis-factorial HNF6 reporter transcription; actives raise or lower the signal
Sequence of Hepatocyte nuclear factor 6 (Homo sapiens) (Q9UBC0 whole entry, looked up, the tested form may be a part): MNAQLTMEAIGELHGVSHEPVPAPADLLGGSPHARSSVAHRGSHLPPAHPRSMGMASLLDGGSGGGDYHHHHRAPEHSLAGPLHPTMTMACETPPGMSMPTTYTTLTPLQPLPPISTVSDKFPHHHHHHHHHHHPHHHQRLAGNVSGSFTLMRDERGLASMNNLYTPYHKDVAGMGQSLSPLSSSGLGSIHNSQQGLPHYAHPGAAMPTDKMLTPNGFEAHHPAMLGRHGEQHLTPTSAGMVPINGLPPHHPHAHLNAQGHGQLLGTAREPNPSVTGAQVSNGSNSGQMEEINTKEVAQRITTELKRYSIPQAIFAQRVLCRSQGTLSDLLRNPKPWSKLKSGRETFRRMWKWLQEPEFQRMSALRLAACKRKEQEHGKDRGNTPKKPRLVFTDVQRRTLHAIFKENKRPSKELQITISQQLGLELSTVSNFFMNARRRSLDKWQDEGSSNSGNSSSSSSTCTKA
Procedure, shortened: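 First, HepG2 cells were transfected with the multiplexed cis reporter library and dosed with chemical for 24 h. Next, RNA was reverse-transcribed, PCR-amplified and fluorescently labelled. Finally, HpaI-digested fragments were read by capillary electrophoresis.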

[10] = molecular target: Heat shock factor protein 1 (Homo sapiens) (UniProt Q00613); assay: ATG_HSE_CIS: Attagene CIS-FACTORIAL HepG2 Assay for human Heat Shock Transcription Factor 1 (HSE) (AID 2282953); settings: HepG2 HSE cis-reporter, Attagene RNA transcription; actives raise or lower the signal
Sequence of Heat shock factor protein 1 (Homo sapiens) (Q00613 whole entry, looked up): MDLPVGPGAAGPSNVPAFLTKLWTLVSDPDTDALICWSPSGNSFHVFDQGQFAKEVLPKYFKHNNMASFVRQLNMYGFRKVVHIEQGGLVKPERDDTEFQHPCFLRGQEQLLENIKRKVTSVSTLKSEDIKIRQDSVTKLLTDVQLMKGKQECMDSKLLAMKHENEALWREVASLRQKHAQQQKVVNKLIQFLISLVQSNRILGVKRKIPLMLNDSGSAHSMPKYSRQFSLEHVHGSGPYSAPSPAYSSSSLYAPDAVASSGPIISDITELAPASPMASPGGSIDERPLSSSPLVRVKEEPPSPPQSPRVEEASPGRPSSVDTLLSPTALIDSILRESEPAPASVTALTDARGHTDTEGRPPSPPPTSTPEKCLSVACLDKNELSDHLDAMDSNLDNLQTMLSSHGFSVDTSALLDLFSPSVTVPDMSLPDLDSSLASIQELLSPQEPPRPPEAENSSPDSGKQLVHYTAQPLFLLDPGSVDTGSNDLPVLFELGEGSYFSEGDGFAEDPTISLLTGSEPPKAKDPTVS
Procedure, shortened: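 Endogenous transcription factor activity in transiently transfected HepG2, read as reporter mRNA by RT-PCR with fluorescent capillary electrophoresis after 24 h. Gain or loss of signal fitted versus DMSO baseline.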

[11] = ATG_MRE_CIS: Attagene CIS-FACTORIAL HepG2 Assay for human Metal Responsive Element (MRE) (AID 2282954); settings: HepG2 MRE cis-reporter transcription, Attagene multiplex; actives raise or lower the signal
Procedure, shortened: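 Measured here is mRNA induction from an MRE cis-element reporter in HepG2 after 24 h, quantified by fluorescence of labelled RT-PCR products on capillary electrophoresis; gain- and loss-of-signal fits use DMSO as baseline.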

[12] = ATG_PBREM_CIS: Attagene CIS-FACTORIAL HepG2 Assay for human Phenobarbital-responsive Enhancer Module (PBREM) (AID 2282955); settings: HepG2 PBREM cis-reporter, Attagene multiplexed transcription; actives raise or lower the signal
Procedure, shortened: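 Fluorescence of labelled reporter cDNA fragments, resolved by capillary electrophoresis, gives mRNA induction in transfected HepG2 cells treated for 24 h; DMSO serves as negative control and baseline.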

[13] = molecular target: Paired box protein Pax-6 (Homo sapiens) (UniProt P26367); assay: ATG_Pax6_CIS: Attagene CIS-FACTORIAL HepG2 Assay for human Paired Box 6 (PAX6) (AID 2282956); settings: HepG2 CIS-FACTORIAL PAX6 reporter transcription, RNA readout; actives raise or lower the signal
Sequence of Paired box protein Pax-6 (Homo sapiens) (P26367 whole entry, looked up): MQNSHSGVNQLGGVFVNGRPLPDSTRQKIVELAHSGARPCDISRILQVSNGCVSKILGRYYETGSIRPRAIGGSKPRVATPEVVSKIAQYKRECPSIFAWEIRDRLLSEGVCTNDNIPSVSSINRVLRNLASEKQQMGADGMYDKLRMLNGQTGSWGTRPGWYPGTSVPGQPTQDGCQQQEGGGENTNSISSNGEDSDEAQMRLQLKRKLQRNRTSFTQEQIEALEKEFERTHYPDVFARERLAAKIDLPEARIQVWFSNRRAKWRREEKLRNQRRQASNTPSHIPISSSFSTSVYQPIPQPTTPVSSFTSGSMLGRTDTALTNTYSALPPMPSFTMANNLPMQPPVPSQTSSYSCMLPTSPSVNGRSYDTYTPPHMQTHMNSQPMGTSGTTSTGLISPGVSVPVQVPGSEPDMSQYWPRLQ
Procedure, shortened: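 DMSO-referenced bidirectional fits of reporter mRNA fluorescence; HepG2 with transient cis-promoter MRTUs, 24 h post-dose, RT-PCR plus capillary electrophoresis detection.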

[14] = ATG_PXRE_CIS: Attagene CIS-FACTORIAL HepG2 Assay for human Pregnane X Receptor Element (PXRE) (AID 2282957); settings: HepG2 Attagene CIS-FACTORIAL PXRE reporter, mRNA; actives raise or lower the signal
Procedure, shortened: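 After a 24 h chemical incubation, total RNA from transfected HepG2 cells was reverse-transcribed and reporter cDNA amplified, FAM-labeled, HpaI-digested and sized by capillary electrophoresis. DMSO served as baseline for bidirectional curve fitting.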

[15] = ATG_PPRE_CIS: Attagene CIS-FACTORIAL HepG2 Assay for human Peroxisome Proliferator-activated Response Element (PPRE) (AID 2282958); settings: HepG2 PPRE cis-element reporter, Attagene transcription factor profiling; actives raise or lower the signal
Procedure, shortened: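 Cells are first transfected transiently with the multiplexed reporter library, then dosed for 24 h. Total RNA is reverse-transcribed, amplified, fluorescently end-labeled and HpaI-cut before capillary electrophoresis; activity is fitted bidirectionally against DMSO controls.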

[16] = ATG_Sox_CIS: Attagene CIS-FACTORIAL HepG2 Assay for human SRY-box transcription factor (SOX) (AID 2282960); settings: HepG2 Attagene cis-factorial SOX reporter, mRNA; actives raise or lower the signal
Procedure, shortened: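 Transient MRTU transfection of HepG2; 24 h compound incubation; TriZol RNA, oligo(dT) RT, PCR, 6-FAM primer extension, HpaI cut, CE. Bidirectional fit, DMSO = baseline.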

[17] = ATG_GLI_CIS: Attagene CIS-FACTORIAL HepG2 Assay for human Zinc Finger Protein GLI1 (AID 2282945); settings: HepG2, Attagene cis-factorial reporter mRNA, GLI element; actives raise or lower the signal
Procedure, shortened: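 Transiently transfected HepG2 cells report endogenous transcription factor activity via cis-element-driven reporter units. After 24 h compound exposure, reporter mRNA was measured by RT-PCR with capillary electrophoresis; bidirectional fitting against DMSO baseline.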

[18] = ATG_RORE_CIS: Attagene CIS-FACTORIAL HepG2 Assay for human RAR-related Orphan Receptor Element (RORE) (AID 2282959); settings: HepG2 Attagene cis-factorial RORE reporter, mRNA; actives raise or lower the signal
Procedure, shortened: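 Cells were HepG2 carrying transfected cis-regulated reporter constructs, dosed for 24 hours. Total RNA was reverse-transcribed and reporter cDNA amplified, fluorescently labeled and sized by capillary electrophoresis. Activity was fitted bidirectionally relative to DMSO.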

[19] = molecular target: Bile acid receptor (Homo sapiens) (UniProt Q96RI1); assay: ATG_IR1_CIS: Attagene CIS-FACTORIAL HepG2 Assay for human Nuclear Receptor Subfamily 1 Group H Member 4 (NR1H4), IR1 submotif (AID 2282946); settings: IR1 reporter transcription, actives raise or lower the signal
Sequence of Bile acid receptor (Homo sapiens) (Q96RI1 whole entry, looked up): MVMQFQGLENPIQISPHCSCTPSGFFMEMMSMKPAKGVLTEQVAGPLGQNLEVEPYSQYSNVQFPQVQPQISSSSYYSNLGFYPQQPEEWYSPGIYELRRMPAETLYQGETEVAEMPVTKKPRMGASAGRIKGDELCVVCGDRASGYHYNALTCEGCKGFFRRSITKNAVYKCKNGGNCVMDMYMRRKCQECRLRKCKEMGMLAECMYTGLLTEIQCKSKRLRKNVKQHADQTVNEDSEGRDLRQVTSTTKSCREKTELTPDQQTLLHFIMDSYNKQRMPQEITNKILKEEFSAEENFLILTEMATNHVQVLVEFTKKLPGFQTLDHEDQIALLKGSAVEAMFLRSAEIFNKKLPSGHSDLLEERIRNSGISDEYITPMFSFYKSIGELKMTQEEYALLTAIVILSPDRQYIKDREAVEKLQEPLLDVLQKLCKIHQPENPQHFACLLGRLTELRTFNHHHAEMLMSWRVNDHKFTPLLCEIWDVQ
Procedure, shortened: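 Fluorescence of capillary-separated, HpaI-digested RT-PCR reporter products gave IR1-element mRNA induction in HepG2 cells 24 h after dosing. Endogenous transcription factors drove the cis-regulated reporters; activity was fitted bidirectionally against DMSO.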

ClC1=C(Cl)[C@]2(Cl)[C@H]3[C@H]([C@H]4C=C[C@H]3C4)[C@@]1(Cl)C2(Cl)Cl
outcome [1]: inactive
outcome [2]: inactive
outcome [3]: inactive
outcome [4]: inactive
outcome [5]: inactive
outcome [6]: inactive
outcome [7]: inactive
AC50 [8]: 4.66 µM (active)
outcome [9]: inactive
outcome [10]: inactive
AC50 [11]: 3.77 µM (active)
outcome [12]: inactive
outcome [13]: inactive
AC50 [14]: 1.6 µM (active)
outcome [15]: inactive
outcome [16]: inactive

COc1cccc(C=O)c1
outcome [1]: inactive
outcome [3]: inactive
outcome [17]: inactive
outcome [4]: inactive
outcome [5]: inactive
outcome [6]: inactive
outcome [7]: inactive
outcome [8]: inactive
outcome [9]: inactive
outcome [10]: inactive
outcome [11]: inactive
outcome [12]: inactive
outcome [13]: inactive
outcome [14]: inactive
outcome [15]: inactive
outcome [18]: inactive
outcome [16]: inactive

Oc1c(I)cc(I)cc1I
outcome [1]: inactive
outcome [3]: inactive
outcome [19]: inactive
outcome [4]: inactive
AC50 [5]: 100 µM (active)
outcome [6]: inactive
outcome [7]: inactive
AC50 [8]: 41.9 µM (active)
outcome [9]: inactive
AC50 [10]: 125 µM (active)
AC50 [11]: 100 µM (active)
AC50 [13]: 77.1 µM (active)
outcome [14]: inactive
AC50 [15]: 64.2 µM (active)
AC50 [18]: 31.1 µM (active)
AC50 [16]: 160 µM (active)

O=C(CCl)CCl
outcome [1]: inactive
AC50 [2]: 46.3 µM (active)
outcome [3]: inactive
outcome [17]: inactive
AC50 [4]: 33.4 µM (active)
AC50 [5]: 33.4 µM (active)
AC50 [6]: 54.6 µM (active)
AC50 [8]: 45.6 µM (active)
AC50 [9]: 33.4 µM (active)
AC50 [10]: 58.7 µM (active)
AC50 [11]: 48.9 µM (active)
AC50 [13]: 41.3 µM (active)
outcome [15]: inactive
outcome [18]: inactive
outcome [16]: inactive

Nc1ccc(Cl)cc1C(=O)c1ccccc1
outcome [1]: inactive
outcome [2]: inactive
outcome [3]: inactive
outcome [17]: inactive
outcome [19]: inactive
outcome [4]: inactive
outcome [5]: inactive
outcome [6]: inactive
outcome [7]: inactive
outcome [8]: inactive
outcome [9]: inactive
outcome [10]: inactive
AC50 [11]: 25.6 µM (active)
AC50 [13]: 29.6 µM (active)
outcome [15]: inactive
outcome [16]: inactive

CCc1ccccc1C
outcome [1]: inactive
outcome [2]: inactive
outcome [3]: inactive
outcome [17]: inactive
outcome [19]: inactive
outcome [4]: inactive
outcome [5]: inactive
outcome [6]: inactive
outcome [7]: inactive
outcome [8]: inactive
outcome [9]: inactive
outcome [10]: inactive
outcome [11]: inactive
outcome [13]: inactive
outcome [14]: inactive
outcome [15]: inactive
outcome [16]: inactive

CCOP(=S)(OCC)SCSP(=S)(OCC)OCC
outcome [1]: inactive
outcome [2]: inactive
outcome [3]: inactive
outcome [17]: inactive
outcome [4]: inactive
outcome [5]: inactive
outcome [6]: inactive
outcome [7]: inactive
outcome [8]: inactive
outcome [9]: inactive
outcome [10]: inactive
outcome [11]: inactive
AC50 [12]: 1.06 µM (active)
outcome [13]: inactive
AC50 [14]: 0.192 µM (active)
outcome [15]: inactive
outcome [18]: inactive
outcome [16]: inactive
